# Where “and” joins values, the source holds several entries; their conditions need not be identical. Identical values can stand only once. Inconclusive results are not listed. Some compounds were tested as several samples or in several runs, with calls that do not always agree. Calls of active or inactive are those of the source. How the source made its calls, unless noted: active means hit-call score of the fitted dose curve at least 0.9, where 1 is the maximum; inconclusive means response in the unintended direction; inactive means score below 0.9.
# How the values were obtained:
# [1] = Tanguay_ZF_120hpf_JAW_legacy: (Legacy) Oregon State University Tanguay Lab 120 Hour Post-fertilization zebrafish Assay for Jaw Malformation (AID 2283638);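 on AC50: active means more embryos with jaw malformation than DMSO controls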
# Procedure, shortened: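 Binary jaw-malformation call at 120 hpf by brightfield microscopy. Embryos (Tropical 5D strain, chorion removed at 4 hpf) were dosed statically at 6 hpf, one per well, at 28C with 0.64% DMSO. Embryos that died were not scored.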
# [2] = Tanguay_ZF_120hpf_OTIC_legacy: (Legacy) Oregon State University Tanguay Lab 120 Hour Post-fertilization zebrafish Assay for Otic Vesicle Malformation (AID 2283639)
# Procedure, shortened: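 Statically exposed wild-type 5D zebrafish embryos, kept sealed and dark at 28C through 120 hours post fertilization, were examined by brightfield microscopy for otic vesicle defects. Responses were recorded as present or absent and analysed relative to DMSO.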
# [3] = Tanguay_ZF_120hpf_PE_legacy: (Legacy) Oregon State University Tanguay Lab 120 Hour Post-fertilization zebrafish Assay for Pericardial Edema (AID 2283640);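 on AC50: potency for increased incidence of pericardial edema versus DMSO baseline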
# Procedure, shortened: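 Scoring was binary, by brightfield microscopy at 120 hpf, and skipped where mortality occurred. Wild-type embryos were kept under sealed, foil-covered static exposure at 28C in 0.64% (vol/vol) DMSO.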
# [4] = Tanguay_ZF_120hpf_BRAI_legacy: (Legacy) Oregon State University Tanguay Lab 120 Hour Post-fertilization zebrafish Assay for Brain Malformation (AID 2283641)
# Procedure, shortened: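 Binary brightfield scoring of brain malformation at 120 hpf in Tropical 5D larvae held under static exposure at 28C (0.64% v/v DMSO), non-mortality endpoints skipped if dead. Positive control: 5uM trimethyltin chloride; fit versus DMSO.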
# [5] = Tanguay_ZF_120hpf_SOMI_legacy: (Legacy) Oregon State University Tanguay Lab 120 Hour Post-fertilization zebrafish Assay for Somite Malformation (AID 2283647)
# Procedure, shortened: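 Binary somite-defect scoring at 120 hpf, omitted for embryos that died, in wild-type (Tropical 5D) zebrafish with chorion removed by pronase at 4 hpf; static exposure began 6 hpf, single embryos per well, 28C, 0.64% DMSO; fitted positive versus DMSO.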
# [6] = Tanguay_ZF_120hpf_PFIN_legacy: (Legacy) Oregon State University Tanguay Lab 120 Hour Post-fertilization zebrafish Assay for Pectoral Fin Malformation (AID 2283648);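 further: each larva judged yes or no for fin defect by brightfield with dead larvae skipped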
# Procedure, shortened: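 Pectoral fin malformation was recorded as a binary endpoint at 120 hpf in wild-type Tropical 5D larvae, which had been dechorionated and exposed statically from 6 hpf at 28C in 0.64% DMSO. Dead embryos were excluded.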
# [7] = Tanguay_ZF_120hpf_CFIN_legacy: (Legacy) Oregon State University Tanguay Lab 120 Hour Post-fertilization zebrafish Assay for Caudal Fin Malformation (AID 2283649)
# Procedure, shortened: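 Binary brightfield scoring of caudal fin defects at 120 hpf after static, light-shielded exposure at 28C from 6 hpf. Tropical 5D embryos, chorion removed with pronase at 4 hpf, final DMSO 0.64%.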
# [8] = Tanguay_ZF_120hpf_PIG_legacy: (Legacy) Oregon State University Tanguay Lab 120 Hour Post-fertilization zebrafish Assay for Pigmentation Malformation (AID 2283650)
# Procedure, shortened: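 Pigment malformation recorded as a binary call at 120 hpf in zebrafish (Tropical 5D) exposed singly from 6 hpf after pronase dechorionation. Static, sealed, 28C exposure, 0.64% DMSO; mortality excludes scoring; positive-direction fit against DMSO.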
# [9] = Tanguay_ZF_120hpf_CIRC_legacy: (Legacy) Oregon State University Tanguay Lab 120 Hour Post-fertilization zebrafish Assay for Circulatory Malformation (AID 2283651)
# Procedure, shortened: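 Embryos are dechorionated at 4 hpf, plated one per well at 6 hpf, then held under static exposure at 28C until 120 hpf. Malformations are recorded as binary calls; mortality excludes other endpoints.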
# [10] = read-out: kallikrein-3 (KLK3), KLK3 (gene 354); test: LTEA_HepaRG_KLK3: Life Technologies and Expression Analysis (LTEA) Assay for kallikrein-3 (KLK3) using HepaRG (AID 2283652; active means hit-call score of the fitted dose curve at least 0.9, where 1 is the maximum; inactive means score below 0.9); conditions: mRNA level, 48 h; actives raise or lower the signal
# Procedure, shortened: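 KLK3 transcript levels were measured by TaqMan qRT-PCR with normalisation to three housekeeping genes. HepaRG cultures received chemicals for 48 h at up to 100 uM (half-log, 8 points, 0.5% DMSO vehicle), fitted in both directions against DMSO.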
compound,measurement,setting,value
O=C(O)c1ccccc1,outcome,[1],inactive
same,outcome,[2],inactive
same,outcome,[3],inactive
same,outcome,[4],inactive
same,outcome,[5],inactive
same,outcome,[6],inactive
same,outcome,[7],inactive
same,outcome,[8],inactive
same,outcome,[9],inactive
CCCN(CCC)c1c([N+](=O)[O-])cc(C(F)(F)F)c(N)c1[N+](=O)[O-],outcome,[1],inactive
same,outcome,[2],inactive
same,outcome,[3],inactive
same,outcome,[4],inactive
same,outcome,[5],inactive
same,outcome,[6],inactive
same,outcome,[7],inactive
same,outcome,[8],inactive
same,outcome,[9],inactive
O=C(c1ccccc1)C1CCCCC1,outcome,[1],inactive
same,outcome,[2],inactive
same,outcome,[3],inactive
same,outcome,[4],inactive
same,outcome,[5],inactive
same,outcome,[6],inactive
same,outcome,[7],inactive
same,outcome,[8],inactive
same,outcome,[9],inactive
CCOC(=O)NCCOc1ccc(Oc2ccccc2)cc1,outcome,[1],inactive
same,outcome,[2],inactive
same,outcome,[3],inactive
same,outcome,[4],inactive
same,outcome,[6],inactive
same,outcome,[7],inactive
same,outcome,[8],inactive
same,outcome,[9],inactive
CCCCCOC(=O)COc1cc(N2C(=O)C3=C(CCCC3)C2=O)c(F)cc1Cl,outcome,[1],inactive
same,outcome,[2],inactive
same,outcome,[3],inactive
same,outcome,[4],inactive
same,outcome,[5],inactive
same,outcome,[6],inactive
same,outcome,[7],inactive
same,outcome,[8],inactive
same,outcome,[9],inactive
CCCCOCCOCCOCc1cc2c(cc1CCC)OCO2,outcome,[1],inactive
same,outcome,[2],inactive
same,AC50,[3],26.2 µM (active)
same,outcome,[4],inactive
same,outcome,[5],inactive
same,outcome,[6],inactive
same,AC50,[7],10.7 µM (active)
same,outcome,[8],inactive
same,outcome,[9],inactive
same,outcome,[10],inactive
N#CSCSc1nc2ccccc2s1,outcome,[1],inactive
same,outcome,[2],inactive
same,outcome,[3],inactive
same,outcome,[4],inactive
same,outcome,[5],inactive
same,outcome,[6],inactive
same,outcome,[7],inactive
same,outcome,[8],inactive
same,outcome,[9],inactive
S=C(S)NCCNC(=S)S.[Mn+2].[S-]C([S-])=NCCN=C([S-])[S-].[Zn+2],outcome,[1],inactive
same,outcome,[2],inactive
same,outcome,[3],inactive
same,outcome,[4],inactive
same,outcome,[5],inactive
same,outcome,[6],inactive
same,outcome,[7],inactive
same,outcome,[8],inactive
same,outcome,[9],inactive
Cc1nn(C)c(Oc2ccccc2)c1C=NOCc1ccc(C(=O)OC(C)(C)C)cc1,outcome,[1],inactive
same,outcome,[2],inactive
same,outcome,[3],inactive
same,outcome,[4],inactive
same,outcome,[5],inactive
same,outcome,[6],inactive
same,outcome,[7],inactive
same,outcome,[8],inactive
same,outcome,[9],inactive
CC(C)(c1ccc(O)cc1)c1ccc(O)cc1,AC50,[1],41.7 µM (active) and 36.1 µM (active)
same,outcome,[1],inactive
same,AC50,[2],40.5 µM (active) and 37.7 µM (active)
same,outcome,[2],inactive
same,AC50,[3],43.3 µM (active) and 34.9 µM (active)
same,AC50,[4],41.6 µM (active) and 39.4 µM (active)
same,outcome,[4],inactive
same,AC50,[5],44.3 µM (active) and 36.4 µM (active)
same,outcome,[5],inactive
same,AC50,[6],29.8 µM (active) and 37.2 µM (active)
same,outcome,[6],inactive
same,AC50,[7],35.2 µM (active)
same,outcome,[7],inactive
same,AC50,[8],42 µM (active) and 36.8 µM (active)
same,AC50,[9],36.7 µM (active)
same,outcome,[9],inactive
CC1(C)C(C=C(Cl)Cl)C1C(=O)OCc1cccc(Oc2ccccc2)c1 (stereo not drawn),outcome,[1],inactive
same,outcome,[2],inactive
same,outcome,[3],inactive
same,outcome,[4],inactive
same,outcome,[5],inactive
same,outcome,[6],inactive
same,outcome,[7],inactive
CCCCC(CC)CN1C(=O)C2C3C=CC(C3)C2C1=O (stereo not drawn),outcome,[1],inactive
same,outcome,[2],inactive
same,outcome,[3],inactive
same,outcome,[4],inactive
same,outcome,[5],inactive
same,outcome,[6],inactive
same,outcome,[7],inactive
same,outcome,[8],inactive
CCOC(=O)C(C)Oc1ccc(Oc2cnc3cc(Cl)ccc3n2)cc1 (stereo not drawn),outcome,[1],inactive
same,outcome,[2],inactive
same,outcome,[3],inactive
same,outcome,[4],inactive
same,outcome,[5],inactive
same,outcome,[6],inactive
same,outcome,[7],inactive
same,outcome,[8],inactive
same,outcome,[9],inactive
CCOC(=O)C(C)Oc1ccc(Oc2nc3ccc(Cl)cc3o2)cc1 (stereo not drawn),outcome,[1],inactive
same,outcome,[2],inactive
same,outcome,[3],inactive
same,outcome,[4],inactive
same,outcome,[5],inactive
same,outcome,[6],inactive
same,outcome,[8],inactive
same,outcome,[9],inactive
COc1c(Cl)ccc(Cl)c1C(=O)O,outcome,[1],inactive
same,outcome,[2],inactive
same,outcome,[3],inactive
same,outcome,[4],inactive
same,outcome,[5],inactive
same,outcome,[6],inactive
same,outcome,[7],inactive
same,outcome,[8],inactive
same,outcome,[9],inactive
COCCO,outcome,[1],inactive
same,outcome,[2],inactive
same,outcome,[3],inactive
same,outcome,[5],inactive
same,outcome,[6],inactive
same,outcome,[7],inactive
same,outcome,[8],inactive
same,outcome,[9],inactive
CC(C)CCCCCCc1ccc(O)cc1,outcome,[1],inactive
same,outcome,[2],inactive
same,outcome,[3],inactive
same,outcome,[4],inactive
same,outcome,[5],inactive
same,outcome,[6],inactive
same,outcome,[7],inactive
same,outcome,[8],inactive
same,outcome,[9],inactive
CCC(C)OC(=O)N1CCCCC1CCO (stereo not drawn),outcome,[1],inactive
same,outcome,[2],inactive
same,outcome,[3],inactive
same,outcome,[4],inactive
same,outcome,[5],inactive
same,outcome,[6],inactive
same,outcome,[8],inactive
same,outcome,[9],inactive
O=C(O)C1(C(=O)Nc2ccc(Cl)cc2Cl)CC1,outcome,[1],inactive
same,outcome,[2],inactive
same,AC50,[3],41.9 µM (active)
same,outcome,[4],inactive
same,outcome,[5],inactive
same,outcome,[6],inactive
same,outcome,[7],inactive
same,outcome,[8],inactive
same,outcome,[9],inactive
CCN(Cc1c(F)cccc1Cl)c1c([N+](=O)[O-])cc(C(F)(F)F)cc1[N+](=O)[O-],outcome,[1],inactive
same,outcome,[2],inactive
same,outcome,[3],inactive
same,outcome,[5],inactive
same,outcome,[6],inactive
same,outcome,[7],inactive
same,outcome,[8],inactive
same,outcome,[9],inactive
S=C([S-])NCCNC(=S)[S-].[Mn+2],outcome,[1],inactive
same,outcome,[2],inactive
same,outcome,[3],inactive
same,outcome,[4],inactive
same,outcome,[5],inactive
same,outcome,[6],inactive
same,outcome,[7],inactive
same,outcome,[8],inactive
same,outcome,[9],inactive
same,outcome,[10],inactive
CC(=O)[C@H]1CC[C@H]2[C@@H]3CCC4=CC(=O)CC[C@]4(C)[C@H]3CC[C@]12C,outcome,[1],inactive
same,outcome,[2],inactive
same,outcome,[3],inactive
same,outcome,[4],inactive
same,outcome,[5],inactive
same,outcome,[6],inactive
same,outcome,[7],inactive
same,outcome,[8],inactive
same,outcome,[9],inactive
CCN(CC)C(=O)c1cccc(C)c1,outcome,[1],inactive
same,outcome,[2],inactive
same,outcome,[3],inactive
same,outcome,[4],inactive
same,outcome,[5],inactive
same,outcome,[6],inactive
same,outcome,[7],inactive
same,outcome,[8],inactive
same,outcome,[9],inactive

# Reference: PubChem BioAssay (EPA / NIEHS)
